Assay results taken from PubChem BioAssay (NCATS).
Records with an inconclusive call do not appear. The source made the active and inactive calls. Unless noted, the call rests on the fitted dose curve; in most records, active means well fitted curve in the direction sought with a large enough effect; inconclusive means small, poorly fitted or top-dose-only effect, or another doubt; inactive means no such curve, though single readings can be large; an effect the other way counts as inactive or inconclusive.

Columns and labels:
[1] = P-glycoprotein substrates identified in KB-3-1 adenocarcinoma cell line, qHTS therapeutic library screen (AID 1346986); further: nearly all actives have a fitted effect of over 60% in size
Procedure, shortened: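 Dose-response cytotoxicity, KB-3-1 vs P-gp-high KB-8-5-11, no colchicine in assay medium. Read: CellTiter-Glo at 72 h.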

[2] = tested on: Zika virus NS2B-NS3 protease (unlinked complex); experiment: Primary screen GU Rhodamine qHTS for Zika virus inhibitors: Unlinked NS2B-NS3 protease assay (AID 1347159); further: on the % scale 0 is the no-effect control and ±100 the full control effect; nearly all actives have a fitted effect of over 60% in size
Procedure, shortened: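 Percent inhibition came from the 15-min rise in Rhodamine110 fluorescence (1.5 microM substrate, ~15% conversion), normalized to no-inhibitor and no-enzyme wells and Hill-fitted. Unlinked protease, 25 nM, pH 8.0 Tris buffer; compounds up to 114 microM, 15-min preincubation.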

[3] = target: Calcium and integrin-binding protein 1 (Homo sapiens) (UniProt Q99828); experiment: Primary qHTS for Identification of Calcium Integrin Binding Protein 1 (CIB1) Competitor (AID 1508620);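 further: GST tagged CIB1 binding a fluorescein labelled alphaIIb integrin peptide tracer; top concentration of the series differs between compounds; on the % scale 0 is the no-effect control and ±100 the full control effect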
Procedure, shortened: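 CIB1-GST (1 uM final) and compound incubated 15 min at room temperature before adding FITC-alphaIIb peptide tracer (100 nM final). Competition for binding read by fluorescence polarization (ex 480, em 540) after another 15 min at room temperature.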

[4] = Primary fluorescence-based thiol-reactive (MSTI) qHTS assay for identification of artifact compounds. (AID 1845221); further: nearly all actives have a fitted effect of over 65% in size; further: potency means the concentration at half of the fitted maximal effect
Procedure, shortened: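 Reactivity toward the thiol probe MSTI (4 uM) is scored by fluorescence at Ex/Em 525/598 nm after 1 h at room temperature. Acetyl-MSTI and MSTI define the activity scale.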

[5] = Primary redox qHTS assay for identification of artifact compounds. (AID 1845223);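 further: 0% = DMSO and 100% = reference compound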
Procedure, shortened: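 Redox-cycling detection via DTT (250 uM final) oxidation coupled to Amplex Red (25 uM)/HRP (250 mU/mL) in HBSS. 15 min preincubation plus 30 min after DTT, room temperature. Ex/Em 525/598 nm; 4-parameter Hill fit against DMSO and 10 uM DA3003.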

KB-3-1 = experiment: Cytotoxic Profiling of Annotated Libraries Using Quantitative High-Throughput Screening (AID 1296008); details: Five cell lines viability, CellTiter-Glo ATP luminescence, 48-72 h; max response: stronger effect = lower value; further: nearly all actives have a fitted effect of over 60% in size; further: potency means the concentration at half of the fitted maximal effect; on max response: on the % scale 0 is the no-effect control and ±100 the full control effect
Procedure, shortened: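 Cytotoxicity was measured as CellTiter-Glo ATP luminescence, read after 10 min at room temperature. Compound treatment of the cells lasted 48 or 72 hr at 37 degrees Celsius in a qHTS format.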

HACAT = experiment: qHTS assay to identify novel small-molecules to repurpose for Merkel cell carcinoma treatment (AID 1296009); details: MCC and control cell lines, CellTiter-Glo viability, 72 h; at 44.8 µM (top of the series) unless noted; further: nearly all actives have a fitted effect of over 60% in size
Procedure, shortened: (§1)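 Cell viability measured by CellTiter-Glo following 72 hr compound treatment at 37 degree celsius, with NPC and MIPE libraries tested in 8- and 11-point concentration series.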

JEG-3 = experiment: Primary qHTS to identify gynecologic anti-cancer compounds using libraries of approved drugs and bioactive compounds (AID 1345084); details: Gynecologic cancer cell panel viability, ATPlite luminescence, 48 h; series mostly up to 57.5 µM; further: nearly all actives have a fitted effect of over 55% in size; further: potency means the concentration at half of the fitted maximal effect
Procedure, shortened: (§2)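 Measured: luminescence after ATPlite addition (15 min, RT). Exposure: 48 h, 37 C, 5% CO2.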

SKOV3 = experiment: as above; details: Gynecologic cancer cell panel viability, ATPlite luminescence, 48 h; series mostly up to 57.5 µM
Procedure, shortened: as §2

[6] = tested on: Zika virus NS2B-NS3 protease (linked construct); experiment: Primary screen NINDS Rhodamine qHTS for Zika virus inhibitors (AID 1347160); further: nearly all actives have a fitted effect of over 55% in size; on activity change, negative = inhibition: on the % scale 0 is the no-effect control and ±100 the full control effect
Procedure, shortened: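 Rhodamine110-peptide cleavage (1.5 µM substrate) by 25 nM linked NS2B-NS3 enzyme at pH 8.0 (Tris, Tween 20), after 15 min RT preincubation with compounds; 15-min fluorescence change normalized to controls and Hill-fitted.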

[7] = Cytotoxicity counterscreen for inhibitors of SARS-CoV-2 cell entry (AID 1645845; calls by dose curve; further: nearly all actives have a fitted effect of over 50% in size)
Procedure, shortened: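 ATP-content luminescence (ATPLite 1step, 15 min RT) read after 48 h compound exposure of Expi293F cells stably expressing human ACE2; normalized to cells-only wells and media-only wells.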

CAOV3 = experiment: Primary qHTS to identify gynecologic anti-cancer compounds using libraries of approved drugs and bioactive compounds (AID 1345084); details: Gynecologic cancer cell panel viability, ATPlite luminescence, 48 h; series mostly up to 57.5 µM; further: nearly all actives have a fitted effect of over 55% in size; further: potency means the concentration at half of the fitted maximal effect
Procedure, shortened: as §2

[8] = target: Cytochrome P450 2C9 (Homo sapiens) (UniProt P11712); experiment: Cytochrome P450 family 2 subfamily C member 9 (CYP2C9) small molecule antagonists: luciferase biochemical (cell-free) qHTS assay (AID 1645842; active means well fitted curve in the direction sought with a large enough effect in the repeat runs; an effect the other way counts as inactive or inconclusive; further: nearly all actives have a fitted effect of over 55% in size; further: potency means the concentration at half of the fitted maximal effect; on activity change, negative = inhibition: on the % scale 0 is the no-effect control and ±100 the full control effect)
Procedure, shortened: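 P450-Glo CYP2C9 system: proluciferin substrate with enzyme in mix containing 0.4% BSA, 10 min at room temperature, then NADPH regeneration solution added and incubated 1 h at 37C. Detection reagent stopped reaction; luminescence read after 20 min as RLU.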

CRL-7250 = normal cell line; experiment: qHTS assay to identify novel small-molecules to repurpose for Merkel cell carcinoma treatment (AID 1296009); details: MCC and control cell lines, CellTiter-Glo viability, 72 h; series mostly up to 92 µM; further: nearly all actives have a fitted effect of over 60% in size
Procedure, shortened: as §1

[9] = target: Cytochrome P450 2D6 (Homo sapiens) (UniProt P10635); experiment: Cytochrome P450 family 2 subfamily D member 6 (CYP2D6) small molecule antagonists: luciferase biochemical (cell-free) qHTS assay (AID 1645840; active means well fitted curve in the direction sought with a large enough effect in the repeat runs; an effect the other way counts as inactive or inconclusive)
Procedure, shortened: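 P450-Glo CYP2D6 system: proluciferin substrate converted by enzyme to luciferin, read by luminescence proportional to activity. Enzyme-substrate mix with compound 10 min at room temperature, then NADPH regeneration 1 h before detection reagent.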

[10] = qHTS drug screen for cell cycle checkpoint inhibitors in PARPi-resistant BRCA-mutant ovarian cancer cell lines. (AID 1963452; calls by dose curve); details: PEO1/OlaR viability, CellTiter-Glo luminescence, 96 h, stronger effect = lower value
Procedure, shortened: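 PEO1, PEO4 and PEO1/OlaR ovarian cancer cells, 600 per well, exposed 96 h at 37C to a dilution series. Viability read by CellTiter-Glo luminescence, normalized to DMSO and empty wells; activity summarized as Z-AUC.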

[11] = qHTS Assay for Lipid Storage Modulators (AID 1519; calls by dose curve); details: Drosophila S3 cells, BODIPY lipid droplet/cell ratio, laser cytometry, cells loaded with oleic acid
Procedure, shortened: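 Cells seeded at 5,000 per well were treated with compounds over a concentration series and loaded with oleic acid (400 uM, as added). Lipid droplet fluorescence (488 nm excitation, 500-530 nm channel) was read by laser-scanning cytometry and normalized to 20 uM Triacsin C.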

Chain of Cytochrome P450 2C9 (Homo sapiens) (P11712 whole entry, looked up): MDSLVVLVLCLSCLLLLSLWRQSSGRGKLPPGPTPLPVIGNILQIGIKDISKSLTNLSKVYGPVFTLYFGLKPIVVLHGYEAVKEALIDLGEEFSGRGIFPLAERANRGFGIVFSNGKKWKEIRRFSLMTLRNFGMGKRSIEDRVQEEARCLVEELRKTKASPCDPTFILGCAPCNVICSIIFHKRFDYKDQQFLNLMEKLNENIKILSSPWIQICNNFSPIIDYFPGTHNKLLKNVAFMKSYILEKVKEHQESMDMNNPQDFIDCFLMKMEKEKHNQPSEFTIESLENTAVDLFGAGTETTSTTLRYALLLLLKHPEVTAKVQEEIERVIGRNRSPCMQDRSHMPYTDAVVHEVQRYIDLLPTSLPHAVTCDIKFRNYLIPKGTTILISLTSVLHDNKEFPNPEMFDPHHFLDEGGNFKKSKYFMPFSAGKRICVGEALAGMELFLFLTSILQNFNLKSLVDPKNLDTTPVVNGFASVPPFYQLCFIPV
Chain of Calcium and integrin-binding protein 1 (Homo sapiens) (Q99828 whole entry, looked up): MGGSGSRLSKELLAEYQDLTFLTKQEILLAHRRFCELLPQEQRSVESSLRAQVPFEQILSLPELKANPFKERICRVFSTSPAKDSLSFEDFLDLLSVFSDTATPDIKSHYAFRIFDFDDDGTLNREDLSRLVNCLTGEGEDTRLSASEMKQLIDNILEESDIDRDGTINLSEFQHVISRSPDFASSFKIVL
Chain of Cytochrome P450 2D6 (Homo sapiens) (P10635 whole entry, looked up): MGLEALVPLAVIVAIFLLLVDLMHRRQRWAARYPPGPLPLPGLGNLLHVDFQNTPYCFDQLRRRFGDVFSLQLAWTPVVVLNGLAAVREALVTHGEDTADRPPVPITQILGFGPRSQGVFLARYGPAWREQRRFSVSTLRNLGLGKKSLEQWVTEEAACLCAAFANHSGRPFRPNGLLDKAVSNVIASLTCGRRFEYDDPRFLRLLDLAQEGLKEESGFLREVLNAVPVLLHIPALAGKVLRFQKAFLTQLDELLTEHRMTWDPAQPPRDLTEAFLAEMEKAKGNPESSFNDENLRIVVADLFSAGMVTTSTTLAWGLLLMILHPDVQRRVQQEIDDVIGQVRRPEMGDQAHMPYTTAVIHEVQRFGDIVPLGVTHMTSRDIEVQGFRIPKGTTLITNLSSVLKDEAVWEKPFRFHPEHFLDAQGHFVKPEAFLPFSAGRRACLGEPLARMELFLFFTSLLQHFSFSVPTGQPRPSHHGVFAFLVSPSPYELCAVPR

CC1=CC2(O)/C=C/C(C)(O)C(O)C(O)/C=C/C(=O)OC23C(=O)NC(CC(C)C)C3C1C (stereo unspecified)
inactive: Potency [1] | Potency [2] | Potency [3] | Potency [5] | outcome (KB-3-1) | outcome (HACAT) inactive [at 17.4 µM] | Potency (JEG-3) | Potency (SKOV3)
active: Potency [4] 10.3 µM

CC(=O)O[C@H]1CC[C@H]2[C@@H]3CC[C@H]4CC(=O)C=C(C)[C@]4(C)[C@H]3CC[C@]12C
inactive: Potency [6] | Potency [3] | Potency [7] | Potency [5] | max response (KB-3-1) 7.22% | outcome (HACAT) | Potency (CAOV3) | Potency (JEG-3) | Potency (SKOV3)

c1cncc(OC[C@@H]2CCN2)c1
inactive: Potency [6] | Potency [3] | Potency [8] | Potency [4] | Potency [5] | max response (KB-3-1) -3.57% | Potency (CAOV3) | Potency (JEG-3) | Potency (SKOV3)

CN1CCc2cc3c(cc2[C@H]1[C@@H]1OC(=O)c2c1ccc1c2OCO1)OCO3
inactive: Potency [1] | Potency [2] | Potency [6] | Potency [3] | Potency [4] | Potency [5] | outcome (KB-3-1) | outcome (HACAT) | Potency (CAOV3) | Potency (JEG-3) | Potency (SKOV3)

CC(=O)O[C@@H]1[C@H]2CC[C@H]3[C@@](C)(O)[C@@H]4C[C@H](O)C(C)(C)[C@@]4(O)[C@H](O)C[C@@]13C[C@@]2(C)O
inactive: Potency [2] | Potency [6] | Potency [5] | max response (KB-3-1) 2.41% | Potency (CRL-7250) | Potency (CAOV3) | Potency (JEG-3) | Potency (SKOV3)

COc1ccc2c3c4n(c2c1)[C@@H](C=C(C)C)OOC(C)(C)C[C@@H]4N1C(=O)[C@@H]2CCCN2C(=O)[C@]1(O)[C@H]3OCC=C(C)C
inactive: Potency [2] | Potency [6] | Potency [3] | Potency [4] | max response (KB-3-1) 8.3% | Potency (CRL-7250) | Potency (CAOV3) | Potency (JEG-3) | Potency (SKOV3)

CC(=O)N1N=C(c2ccc(N)cc2)c2cc3c(cc2C[C@H]1C)OCO3
active: Potency [8] 12 µM
0.412: Z-AUC ([10]; measured here: PEO4 Z-AUC)
inactive: Potency [2] | Potency [6] | Potency [3] | Potency [9] | Potency [7] | Potency [5] | Z-AUC [10] 0.45 | max response (KB-3-1) 6.29% | Potency (CAOV3) | Potency (JEG-3) | Potency (SKOV3)
0.452: Z-AUC ([10]; measured here: PEO1 parental Z-AUC)

CN1C(=O)CN=C(c2ccccc2Cl)c2cc(Cl)ccc21
inactive: Potency [2] | Potency [9] | max response (KB-3-1) -0.99% | Potency (CRL-7250) | Potency (CAOV3) | Potency (JEG-3) | Potency (SKOV3)
active: Potency [8] 21.3 µM

C=CCN1CCC2(C)c3cc(O)ccc3C[C@H]1[C@H]2C
inactive: activity change, negative = inhibition ([11]; at 57.5 µM (top of the series)) -8.46% | Potency [2] | Potency [3] | Potency [4] | Potency [5] | max response (KB-3-1) 1.41% | Potency (CAOV3) | Potency (JEG-3) | Potency (SKOV3)
17%: max response ([11]; measured here: lipid channel max response)
25.8%: max response ([11]; measured here: cell count channel max response)

C=C1[C@@]23C(=O)O[C@H](C)[C@]24O[C@@]2(C(=C)[C@]5(C=CC(=O)OC5(C)C)CC[C@]32C)[C@H](O)[C@@]1(C)OC4=O
inactive: Potency [3] | max response (KB-3-1) -4.55% | outcome (HACAT) inactive [at 17.4 µM] | Potency (CAOV3) | Potency (JEG-3) | Potency (SKOV3)

C[C@@H]1CCC/C=C/[C@H]2C[C@@H](O)C[C@@H]2[C@@H](O)/C=C/C(=O)O1
inactive: Potency [2] | Potency [6] | Potency [3] | Potency [4] | Potency [5]
active: Potency (KB-3-1) 0.146 µM | Potency (CAOV3) 0.316 µM | Potency (JEG-3) 1 µM | Potency (SKOV3) 0.355 µM

C/C=C1/CN2CC[C@]34C(=Nc5ccc(OC)cc53)C2C[C@@H]1C4(CO)C(=O)OC (stereo partly specified)
inactive: Potency [2] | Potency [6] | Potency [3] | Potency [5] | max response (KB-3-1) 0.853% | outcome (HACAT) | Potency (CAOV3) | Potency (JEG-3) | Potency (SKOV3)

COCC(C(=O)OC1CC2CCC(C1)N2C)c1ccccc1 (stereo unspecified)
inactive: Potency [1] | Potency [2] | Potency [3] | Potency [4] | Potency [5] | outcome (KB-3-1) | outcome (HACAT) | Potency (CAOV3) | Potency (JEG-3)

COc1ccsc1CNCC[C@@]1(c2ccccn2)CCOC2(CCCC2)C1
inactive: Potency [2] | Potency [6] | Potency [3] | Potency [9] | Potency [8] | Potency [4] | Potency [5] | max response (KB-3-1) 9.07% | Potency (CAOV3) | Potency (JEG-3) | Potency (SKOV3)

C[C@]12CC[C@H]3[C@@H](CCC4=C/C(=N/OCC(=O)O)CC[C@@]43C)[C@@H]1CC[C@@H]2O
inactive: Potency [1] | Potency [6] | Potency [3] | outcome (KB-3-1) | Potency (CAOV3) | Potency (JEG-3) | Potency (SKOV3)

COC(=O)C1=COC(C)C2CN3CCC4(C(=O)Nc5ccccc54)C3CC12 (stereo unspecified)
inactive: Potency [2] | Potency [6] | Potency [3] | Potency [4] | Potency [5] | max response (KB-3-1) -8.2% | Potency (CAOV3) | Potency (JEG-3) | Potency (SKOV3)

CC1(C)C(=O)N(c2ccc(C#N)c(C(F)(F)F)c2)C(=O)N1CCCCO
inactive: Potency [6] | Potency [3] | Potency [9] | Potency [4] | Potency [5] | max response (KB-3-1) -3.73% | Potency (CAOV3) | Potency (JEG-3) | Potency (SKOV3)
active: Potency [8] 10.7 µM

C#CCO[C@H]1CN2CCC1CC2
inactive: Potency [6] | Potency [3] | Potency [4] | Potency [5] | max response (KB-3-1) 2.91% | Potency (CAOV3) | Potency (JEG-3) | Potency (SKOV3)
